# High-throughput results from PubChem.
# FEN1 inh – qHTS Assay for the Inhibitors of Human Flap endonuclease 1 (FEN1); Potency, µM (doses to about 114 µM), inactives show at the highest dose activity change, negative = inhibition, hits mostly inhibitors; P39748; 0.35% of 390,000 active; Recombinant FEN1 flap cleavage, fluorescence, 15 min; note: potency is the fitted concentration of half-maximal effect; % is set by controls: 0 for no effect and ±100 for the full control effect; nearly all actives have a fitted effect of over 65% in size
#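 Compounds are tested as a concentration series against 10 nM FEN1; after a 15 min room-temperature preincubation, 50 nM substrate starts cleavage, with plate reads at 0 and 15 min. Normalized responses are fitted by a Hill equation.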
# WRN helicase inh – qHTS for Inhibitors of WRN Helicase; Bifunctional 3'-5' exonuclease/ATP-dependent helicase WRN (Homo sapiens), Q14191; WRN helicase unwinding, fluorescent forked duplex, kinetic; Potency, µM (highest dose often 114 µM), for the others: at the top dose activity change, negative = inhibition, most hits filed as inhibitors; 0.46% of 360,000 active; AID 651768, 2012; note: potency is the fitted concentration of half-maximal effect; % is set by controls: 0 for no effect and ±100 for the full control effect; nearly all actives have a fitted effect of over 55% in size
#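 Fluorescence dequenching readout, ex 525 nm/em 598 nm, kinetic mode: forked duplex DNA (100 nM final) with adjacent fluorophore and quencher unwound by WRN (20 nM final) with 2 mM ATP. Compound preincubation 15 min, room temperature.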
# PLK1 PBD inh – qHTS for Inhibitors of PLK1-PDB (polo-like kinase 1 - polo-box domain): Primary Screen; Serine/threonine-protein kinase PLK1 (Homo sapiens), P53350; Plk1 PBD binding of FITC phosphopeptide, fluorescence polarization; Potency, µM, inactives show max response, negative = inhibition, usual class: inhibitors; 2.8% of 360,000 active; AID 720504, 2013; note: potency is the fitted concentration of half-maximal effect; series mostly up to about 57 µM; % is set by controls: 0 for no effect and ±100 for the full control effect; nearly all actives have a fitted effect of over 65% in size
# VDR inh – Inhibitors of the vitamin D receptor (VDR): qHTS. Vitamin D3 receptor (Homo sapiens), P11473. VDR-SRC2-3 peptide fluorescence polarization, 2 h. Potency, µM, for the others: max response, negative = inhibition, hits mostly inhibitors. 0.93% of 400,000 active; note: potency is the fitted concentration of half-maximal effect; % is set by controls: 0 for no effect and ±100 for the full control effect
#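 VDR–SRC2-3 interaction, FP format. Cmpds 23 nl via pintool, brief spin, 2 h ambient incubation.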
# PI5P4K alpha inh – qHTS for Inhibitors of phosphatidylinositol 5-phosphate 4-kinase (PI5P4K). 1.2% of 330,000 active. max response, %. PI5P4Kalpha enzyme, ADP-Glo luminescence, 60 min; active compounds read low; active = max response of -50% or lower; inconclusive = between -30% and -50%; inactive = -30% or higher; note: value at the top dose of about 77 µM; % is set by controls: 0 for no effect and ±100 for the full control effect
#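 Controls without substrate or without enzyme flank wells where PI5P4Kalpha converts substrate using 5 microM ATP (final). Incubation lasts 60 minutes at room temperature; ADP formed is read by ADP-Glo luminescence.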
# TCR activator – Activators of T cell receptors: qHTS campaign; 330,000 tested, under 10 active; AID 504894, 2011; primary human leukocytes, anti-CD3, IL-2 HTRF, 48 h; Potency, µM (highest dose often 9.22 µM), without a hit: at the top dose activation of IL-2 secretion, usual class: activators; note: % of control where 0% means no effect
#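 Human primary leukocytes + a-CD3 beads + cpd, 48 hr; IL-2 in supernatant by HTRF (ex 320nm / em 665nm). No co-stimulatory signal supplied.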
# An asterisk follows results filed as active; ? = inconclusive; / = not tested or not shown; [ ] = remark or other dose. This is a sample that favours compounds with a hit; in the whole collection about 3.7% have one here. Unless noted, calls come from the whole dose curve; as a rule, active = well fitted curve in the direction sought with a large enough effect; inconclusive = small, poorly fitted or top-dose-only effect, or another doubt; inactive = no such curve, though single readings can be large; an effect the other way counts as inactive or inconclusive.
SMILES,FEN1 inh,WRN helicase inh,PLK1 PBD inh,VDR inh,PI5P4K alpha inh,TCR activator
COC(=O)C1=Nc2ccccc2/C1=C\c1c(O)n(C)c(=O)n(C)c1=O,-16%,-6%,4.7µM*,?,-70*,-5%
O=C(O)c1ccccc1-c1c2cc(Br)c(=O)cc-2oc2[c]([Hg])c(O)c(Br)cc12,/,/,/,2.2µM*,/,/
O=c1[nH]c(O)c(/C=C2\C=Nc3ccc(OCc4ccccc4)cc32)c(=O)[nH]1,-15%,-32%,24µM*,-29%,-28,-1%
CN1C2CC(=O)CC1C(O)C2 (centres undefined),/,/,/,0%,/,/
S=C(c1ccc(Cl)cc1)N1CCOCC1,-19%,2%,28µM*,?,/,2%
CCN1C[C@]2(C)CC[C@H](OC)[C@]34C5C[C@@H]6CC[C@@](O)(C5C(=O)O6)C(C13)[C@@H](OC(=O)c1ccccc1)C24,/,/,/,3%,/,/
O[C@@H]1CCCC[C@@H]1N1CCC(c2ccccc2)CC1,/,/,/,6%,/,/
COc1ccc(/C=C/C=C2C(=O)NC(=S)NC2=O)cc1,?,45µM*,0.53µM*,?,-50*,-3%
O=C(O)c1cc[c]([Hg][Cl])cc1,25µM*,-2%,0.24µM*,10µM*,-58*,3%
CC/C=C\C/C=C\C/C=C\C/C=C\C/C=C\CCCC(N)=O,/,/,/,-1%,/,/
CCCCCCC[n+]1ccc(-c2cc[n+](CCCCCCC)cc2)cc1,-1%,-4%,-9%,-14%,-6,-1%[46.1 µM]
CCn1c(O)c(C=Nc2ccc(N3CCOCC3)cc2)c(=O)n(CC)c1=S,-12%,13%,21µM*,-20%,-3,6%
O=C(Oc1ccccc1)N1CCC2(CCN(Cc3nccs3)CC2)CC1,/,/,/,8%,/,/
O=C1Nc2ccccc2C2(CCN(CCc3ccc(C(F)(F)F)cc3)CC2)O1,/,/,/,2%,/,/
Cn1cccc1C(=O)OCC(=O)NCc1cccs1,7%,-15%,0%,?,-6,5%[46.1 µM]
CCCCOC(=O)N(C)SN(C)C(=O)Oc1cccc2c1OC(C)(C)C2,/,/,/,3.2µM*,/,/
Clc1cccc(C2NCc3ccccc3-n3cccc32)c1 (centres undefined),7%,7%,30µM*,-9%,8,0%
O=C(NC1CCCCCC1)c1ccc[nH]c1=S,4%,-31%,-7%,?,?,2%
CC(=O)OCC1=C(C(=O)O)N2C(=O)[C@@H](NC(=O)CCC[C@@H](N)C(=O)O)[C@H]2SC1,-4%[57.1 µM],/,/,2%,/,/
CCC(C)N1C(=O)NC(=O)C2(Cc3c(ccc4ccccc34)N(C)C2)C1=O (centres undefined),?,-12%,13µM*,-5%,0,-8%
Cc1[nH]c(=S)c(C#N)c2c1CCCC2,10%,-20%,27µM*,?,-28,/
COc1ccc(-c2nc(CN3C(=O)CN=C(c4ccccc4)c4ccccc43)c(C)o2)cc1OC,2%,/,/,4%,/,/
Brc1c(Br)c(Br)c2n[nH]nc2c1Br,?,/,/,45µM*,/,/
O=C(O)c1ccccc1SSc1ccccc1C(=O)O,-4%,-14%,12µM*,?,-1,-2%
